Assay results: PubChem BioAssay (NCATS)
Unmarked numbers belong to inactive results. Inconclusive results are not listed. Entries that show only a call come without a potency. Active and inactive are the calls of the source. Unless noted, calls come from the whole dose curve; as a rule, active = well fitted curve in the direction sought with a large enough effect; inconclusive = small, poorly fitted or top-dose-only effect, or another doubt; inactive = no such curve, though single readings can be large; an effect the other way counts as inactive or inconclusive.

Legend:
[1] = High Content Imaging Cell-Based qHTS for Inhibitors of the mTORC1 Signaling Pathway in MEF (Tsc2-/-, p53-/-) Cells (AID 2666);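 note: percent of cells scored positive for phospho-rpS6 Ser235/236 immunostaining by imaging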; note: potency is the fitted concentration of half-maximal effect
Summary of the method: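 Cells were plated, dosed with compound after 24 hrs, and incubated another 24 hrs at 37 degree Celsius. Fixed cells were immunostained for phospho-rpS6 Ser235/236 and counterstained, and the normalized signal was scored as % active cells against rapamycin and DMSO controls.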

[2] = Validation screen for small molecules that induce DNA re-replication in MCF 10A normal breast cells (AID 463097); note: potency is the fitted concentration of half-maximal effect; nearly all actives have a fitted effect of over 60% in size
Summary of the method: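 Readout: Hoechst nuclear fluorescence intensity, 405 ex / 500-530 em, by scanning plate imager; re-replication scored as increase in nuclei with elevated DNA content. Cells exposed to compound 48 hr, 37 C, 5% CO2 beforehand.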

[3] = molecular target: Ubiquitin carboxyl-terminal hydrolase 2 (Homo sapiens) (UniProt O75604); test: qHTS Validation Assay for Inhibitors of Ubiquitin-specific Protease USP2a Using CHOP2 as the Reporter (AID 463106)
Summary of the method: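 10nM USP2 core + cpd, 30min RT; add 25nM Ub-CHOP2/25nM substrate; 60min RT; FI 485/531nm. Buffer Tris pH 8.0, CaCl2, BME, CHAPS. Norm. to NEM = 100% inhibition; time-zero read flags fluorescent artifacts.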

[4] = molecular target: Tumor susceptibility gene 101 protein (Homo sapiens) (UniProt Q99816); test: qHTS Validation Assay for Iinhibitors of HIV-1 Budding by Blocking the Interaction of PTAP/TSG101 (AID 485342; calls by dose curve)
Sequence of Tumor susceptibility gene 101 protein (Homo sapiens) (Q99816 whole entry, looked up, the tested form may be a part): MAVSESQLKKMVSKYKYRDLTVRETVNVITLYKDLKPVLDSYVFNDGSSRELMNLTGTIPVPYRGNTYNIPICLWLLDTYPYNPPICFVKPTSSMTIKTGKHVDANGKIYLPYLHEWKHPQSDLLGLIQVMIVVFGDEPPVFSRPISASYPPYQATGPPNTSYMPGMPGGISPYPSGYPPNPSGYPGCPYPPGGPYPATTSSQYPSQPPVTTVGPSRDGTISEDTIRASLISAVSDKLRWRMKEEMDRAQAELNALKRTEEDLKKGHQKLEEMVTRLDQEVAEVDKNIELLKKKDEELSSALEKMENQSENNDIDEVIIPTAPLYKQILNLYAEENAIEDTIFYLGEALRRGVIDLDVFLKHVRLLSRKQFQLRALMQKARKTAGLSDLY
Summary of the method: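 Tsg101 binding domain (10 uM final) in pH 7.5 HEPES/NaCl/Tween 20/EDTA/TCEP buffer was mixed with pin-transferred compounds, then FITC-labeled PTAP peptide (50 nM final) was added; after 20 min at r.t., fluorescence polarization was read.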

[5] = qHTS Validation Assay to Find Inhibitors of Chronic Active B-Cell Receptor Signaling (AID 485345; active = well fitted curve in the direction sought with a large enough effect in the main read-out, with a control signal flat, not every such curve was filed as active)
Summary of the method: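 Read-out: ratio of filter-corrected green (IkappaBalpha fusion) to red (native) luciferase signal in doxycycline-induced TMD8 cells after 4 h at 37C. Titration spanned 46 uM–3 nM; Data were normalised to basal cells and 10 uM MG-132 wells.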

[6] = molecular target: Beta-2 adrenergic receptor (Homo sapiens) (UniProt P07550); test: qHTS validation assay of beta-arrestin-biased ligands of beta2-adrenergic receptor (AID 485366)
Sequence of Beta-2 adrenergic receptor (Homo sapiens) (P07550 whole entry, looked up): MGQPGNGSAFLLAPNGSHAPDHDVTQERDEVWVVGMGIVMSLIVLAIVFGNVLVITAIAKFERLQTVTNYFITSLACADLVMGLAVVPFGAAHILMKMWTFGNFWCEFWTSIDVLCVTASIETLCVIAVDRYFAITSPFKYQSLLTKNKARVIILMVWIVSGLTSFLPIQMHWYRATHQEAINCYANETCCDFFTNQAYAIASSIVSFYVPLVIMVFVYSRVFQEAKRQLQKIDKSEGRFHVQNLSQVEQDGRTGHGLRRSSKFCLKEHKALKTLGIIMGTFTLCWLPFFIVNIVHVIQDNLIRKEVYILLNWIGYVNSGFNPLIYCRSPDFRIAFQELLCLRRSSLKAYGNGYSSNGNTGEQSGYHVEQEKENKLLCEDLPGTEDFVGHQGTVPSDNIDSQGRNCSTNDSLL
Summary of the method: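 Tango cells (recombinant beta2-AR with recombinant beta-arrestin; recruitment releases tTA driving luciferase) were treated with compounds titrated up to 46 microM for 18 hr at 37 degrees C. Luminescence gave %Activity, and concentration-response curves were curve-classified.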

[7] = Quantitative high throughput screen for delayed death inhibitors of the malarial parasite plastid, 96 hour incubation (AID 488745);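 note: luciferase-expressing P. falciparum in erythrocytes at 2% hematocrit and 0.1% parasitemia; series mostly up to about 29 µM; nearly all actives have a fitted effect of over 70% in size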
Summary of the method: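 Infected erythrocytes were added to compound in Albumax-supplemented RPMI 1640 at 0.1% parasitemia and 2% hematocrit (final), incubated 96 h at 37 C under 5% CO2, then luciferase reagent was added and luminescence measured.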

[8] = Quantitative high throughput screen for delayed death inhibitors of the malarial parasite plastid, 48 hour incubation (AID 488752); note: nearly all actives have a fitted effect of over 65% in size
Summary of the method: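 Readout is firefly luciferase luminescence from a reporter integrated into the parasite genome, with lower signal taken as inhibited growth. Infected red cells (0.1% parasitemia, 2% hematocrit final) are cultured with compound for one 48 h cycle at 37 C.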

[9] = molecular target: Thioredoxin reductase 1, cytoplasmic (Rattus norvegicus) (UniProt O89049); test: qHTS Assay for Substrates of Mammalian Selenoprotein Thioredoxin Reductase 1 (TrxR1) (AID 488772);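 note: NADPH fluorescence in the first read after selenite addition and not the 8 min delta; a drop in NADPH fluorescence below the no-compound background marks a TrxR1 substrate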; note: potency is the fitted concentration of half-maximal effect
Summary of the method: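 Quantitative HTS in Tris-HCl buffer at pH 7.5 with EDTA and Tween-20, using rat TrxR1, 400 uM NADPH and 400 uM selenite (final). A fall in initial NADPH fluorescence relative to background marked substrate behaviour.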

[10] = molecular target: Thioredoxin reductase 1, cytoplasmic (Rattus norvegicus) (UniProt O89049); test: qHTS Assay for Inhibitors of Mammalian Selenoprotein Thioredoxin Reductase 1 (TrxR1) (AID 488773); details: Potency: inhibition;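 note: drop in NADPH fluorescence over an 8 min run after selenite addition; series mostly up to about 57 µM; nearly all actives have a fitted effect of over 40% in size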
Summary of the method: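 Steps: enzyme (90 nM) plus NADPH (400 uM final), 5 min at ~22 deg C; compound added, 15 min; selenite (400 uM final) added; fluorescence followed for 8 min. Concentration-response curves derived from the normalized delta values.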

[11] = molecular target: Methanococcus maripaludis chaperonin (MmCpn) (UniProt Q6LX38); test: High-Throughput Screening for Modulators of Cytosolic Chaperonin Activity: MmCpn Primary Screen (AID 488978);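 note: 50 nM MmCpn enzyme hydrolysing 30 µM ATP at 37 °C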
Sequence of Methanococcus maripaludis chaperonin (MmCpn) (Q6LX38 1-543): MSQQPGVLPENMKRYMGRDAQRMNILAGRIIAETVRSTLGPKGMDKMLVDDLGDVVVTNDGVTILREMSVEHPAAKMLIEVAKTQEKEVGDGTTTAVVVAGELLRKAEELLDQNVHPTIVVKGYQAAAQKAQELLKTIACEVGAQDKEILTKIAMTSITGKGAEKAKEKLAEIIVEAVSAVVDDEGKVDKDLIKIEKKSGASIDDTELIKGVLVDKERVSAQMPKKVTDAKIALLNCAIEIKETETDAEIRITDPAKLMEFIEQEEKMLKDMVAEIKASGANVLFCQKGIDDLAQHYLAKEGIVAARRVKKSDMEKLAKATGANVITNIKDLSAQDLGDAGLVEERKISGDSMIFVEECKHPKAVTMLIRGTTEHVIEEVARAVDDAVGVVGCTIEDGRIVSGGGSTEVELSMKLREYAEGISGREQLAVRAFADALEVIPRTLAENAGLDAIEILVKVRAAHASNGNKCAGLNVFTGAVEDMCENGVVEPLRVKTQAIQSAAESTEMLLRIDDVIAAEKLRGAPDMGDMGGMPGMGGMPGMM
Summary of the method: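 MmCpn (50 nM final) was preincubated with compound 5 min at RT, then 30 uM ATP (final) was added and the reaction ran 10 min at 37C. ADP produced was detected by Transcreener HTRF (ex 320 nm; em 590/665 nm).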

[12] = molecular target: Thyrotropin receptor (Homo sapiens) (UniProt P16473); test: qHTS Assay for Antagonists of the Thyroid Stimulating Hormone Receptor (AID 488980); note: series mostly up to about 58 µM
Sequence of Thyrotropin receptor (Homo sapiens) (P16473 whole entry, looked up): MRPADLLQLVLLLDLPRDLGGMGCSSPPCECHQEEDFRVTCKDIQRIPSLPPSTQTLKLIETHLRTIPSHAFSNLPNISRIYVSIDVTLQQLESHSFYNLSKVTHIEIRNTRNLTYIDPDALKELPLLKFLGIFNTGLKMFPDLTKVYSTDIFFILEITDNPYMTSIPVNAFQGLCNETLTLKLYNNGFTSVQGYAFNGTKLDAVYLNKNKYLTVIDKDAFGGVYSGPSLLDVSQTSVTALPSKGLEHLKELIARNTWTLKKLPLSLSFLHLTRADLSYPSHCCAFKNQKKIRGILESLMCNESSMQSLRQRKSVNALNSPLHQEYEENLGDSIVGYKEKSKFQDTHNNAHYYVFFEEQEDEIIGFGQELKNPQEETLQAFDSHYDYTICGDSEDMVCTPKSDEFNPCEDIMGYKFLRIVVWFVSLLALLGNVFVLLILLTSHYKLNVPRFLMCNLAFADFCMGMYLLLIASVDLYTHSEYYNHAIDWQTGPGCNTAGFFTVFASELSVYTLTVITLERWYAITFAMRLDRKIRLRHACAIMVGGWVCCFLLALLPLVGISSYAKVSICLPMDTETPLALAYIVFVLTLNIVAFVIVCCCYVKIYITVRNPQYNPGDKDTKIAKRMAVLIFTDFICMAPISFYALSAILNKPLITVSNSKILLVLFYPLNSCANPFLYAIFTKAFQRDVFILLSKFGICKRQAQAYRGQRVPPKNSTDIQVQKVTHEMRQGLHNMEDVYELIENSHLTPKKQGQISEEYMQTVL
Summary of the method: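 HEK293 cells transfected with human TSHR, suspended in HEPES-buffered HBSS with 70 uM RO 20-1724, were treated with compounds plus TSH at EC80 (4 nM final). cAMP was measured by competitive HTRF (cryptate anti-cAMP antibody, cAMP-d2 acceptor).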

[13] = molecular target: D(1A) dopamine receptor (Homo sapiens) (UniProt P21728); test: HTS Assay for Allosteric Agonists of the Human D1 Dopamine Receptor: Primary Screen for Agonists (AID 488981)
Sequence of D(1A) dopamine receptor (Homo sapiens) (P21728 whole entry, looked up): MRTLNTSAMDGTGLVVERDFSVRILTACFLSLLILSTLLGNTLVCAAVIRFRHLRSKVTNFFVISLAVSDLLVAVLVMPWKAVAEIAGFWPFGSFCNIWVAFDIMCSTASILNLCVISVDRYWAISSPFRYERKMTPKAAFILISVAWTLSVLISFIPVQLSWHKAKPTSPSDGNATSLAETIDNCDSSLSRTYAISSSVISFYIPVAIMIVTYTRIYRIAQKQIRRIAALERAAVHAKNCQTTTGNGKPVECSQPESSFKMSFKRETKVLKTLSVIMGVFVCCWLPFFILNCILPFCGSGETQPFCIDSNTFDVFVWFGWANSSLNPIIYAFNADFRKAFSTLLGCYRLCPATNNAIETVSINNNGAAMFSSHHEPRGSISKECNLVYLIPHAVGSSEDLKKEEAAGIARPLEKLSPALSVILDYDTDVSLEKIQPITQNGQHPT
Summary of the method: (§1)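 Calcium flux in an inducible, force-coupled HEK293 Trex D1 line (overnight at 30 C): agonist mode is the 180 s kinetic read after compound; potentiator mode is the following 180 s read after dopamine at EC20.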

[14] = molecular target: D(1A) dopamine receptor (Homo sapiens) (UniProt P21728); test: HTS Assay for Allosteric Agonists of the Human D1 Dopamine Receptor: Primary Screen for Potentiators (AID 488982)
Summary of the method: as §1

[15] = molecular target: ATP-dependent 6-phosphofructokinase (Trypanosoma brucei brucei) (UniProt O15648); test: qHTS Assay to Find Inhibitors of T. brucei phosphofructokinase: hit validation (AID 492961);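 note: luminescence reports ADP formed as PFK phosphorylates fructose-6-phosphate with ATP; series mostly up to about 51 µM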
Summary of the method: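 Measures ADP output of PFK (1.25 nM) at 0.1 mM ATP, 0.5 mM F6P, pH 8.0 TEA buffer with 5 mM MgCl2. No-enzyme wells define full inhibition; uninhibited enzyme wells define zero.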

[16] = Validation screen for small molecules that induce genotoxicity in human embryonic kidney (HEK293T) cells expressing luciferase-tagged ELG1 (AID 493106)
Summary of the method: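 Luminescence from an ELG1-luciferase fusion serves as the read-out, rising when genetic stress elevates ELG1 protein. HEK293T reporter cells (2,000 per well) received 23 nL compound, incubated 16 hr at 37 °C, then ONE-Glo for 30 min at room temperature.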

[17] = Cytometric Cell-Based qHTS for Inhibitors of the mTORC1 Signaling Pathway in MEF (Tsc2-/-, p53-/-) Cells (AID 2660);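 note: Tsc2 and p53 null MEFs carrying empty vector with compound for 24 h; percent of cells above a phospho-rpS6 to PI ratio cutoff in each well; series mostly up to about 38 µM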
Summary of the method: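 Readout: Alexa-488 phospho-rpS6 (Ser235/236) intensity divided by PI intensity, thresholded against 7.5 nM rapamycin wells and reported as % positive cells. PI cell count served as the viability measure. Compound exposure was 24 hrs at 37 degree Celsius.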

[18] = molecular target: ATPase family AAA domain-containing protein 5 (Homo sapiens) (UniProt Q96QE3); test: Validation screen for small molecules that inhibit ELG1-dependent DNA repair in human embryonic kidney (HEK293T) cells expressing luciferase-tagged ELG1 (AID 493107);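 note: cells co-treated with the DNA-damaging agent 5-fluorouridine alongside compound; series mostly up to about 46 µM; inhibitors lower the ELG1-luciferase luminescence signal; nearly all actives have a fitted effect of over 70% in size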
Sequence of ATPase family AAA domain-containing protein 5 (Homo sapiens) (Q96QE3 whole entry, looked up, the tested form may be a part): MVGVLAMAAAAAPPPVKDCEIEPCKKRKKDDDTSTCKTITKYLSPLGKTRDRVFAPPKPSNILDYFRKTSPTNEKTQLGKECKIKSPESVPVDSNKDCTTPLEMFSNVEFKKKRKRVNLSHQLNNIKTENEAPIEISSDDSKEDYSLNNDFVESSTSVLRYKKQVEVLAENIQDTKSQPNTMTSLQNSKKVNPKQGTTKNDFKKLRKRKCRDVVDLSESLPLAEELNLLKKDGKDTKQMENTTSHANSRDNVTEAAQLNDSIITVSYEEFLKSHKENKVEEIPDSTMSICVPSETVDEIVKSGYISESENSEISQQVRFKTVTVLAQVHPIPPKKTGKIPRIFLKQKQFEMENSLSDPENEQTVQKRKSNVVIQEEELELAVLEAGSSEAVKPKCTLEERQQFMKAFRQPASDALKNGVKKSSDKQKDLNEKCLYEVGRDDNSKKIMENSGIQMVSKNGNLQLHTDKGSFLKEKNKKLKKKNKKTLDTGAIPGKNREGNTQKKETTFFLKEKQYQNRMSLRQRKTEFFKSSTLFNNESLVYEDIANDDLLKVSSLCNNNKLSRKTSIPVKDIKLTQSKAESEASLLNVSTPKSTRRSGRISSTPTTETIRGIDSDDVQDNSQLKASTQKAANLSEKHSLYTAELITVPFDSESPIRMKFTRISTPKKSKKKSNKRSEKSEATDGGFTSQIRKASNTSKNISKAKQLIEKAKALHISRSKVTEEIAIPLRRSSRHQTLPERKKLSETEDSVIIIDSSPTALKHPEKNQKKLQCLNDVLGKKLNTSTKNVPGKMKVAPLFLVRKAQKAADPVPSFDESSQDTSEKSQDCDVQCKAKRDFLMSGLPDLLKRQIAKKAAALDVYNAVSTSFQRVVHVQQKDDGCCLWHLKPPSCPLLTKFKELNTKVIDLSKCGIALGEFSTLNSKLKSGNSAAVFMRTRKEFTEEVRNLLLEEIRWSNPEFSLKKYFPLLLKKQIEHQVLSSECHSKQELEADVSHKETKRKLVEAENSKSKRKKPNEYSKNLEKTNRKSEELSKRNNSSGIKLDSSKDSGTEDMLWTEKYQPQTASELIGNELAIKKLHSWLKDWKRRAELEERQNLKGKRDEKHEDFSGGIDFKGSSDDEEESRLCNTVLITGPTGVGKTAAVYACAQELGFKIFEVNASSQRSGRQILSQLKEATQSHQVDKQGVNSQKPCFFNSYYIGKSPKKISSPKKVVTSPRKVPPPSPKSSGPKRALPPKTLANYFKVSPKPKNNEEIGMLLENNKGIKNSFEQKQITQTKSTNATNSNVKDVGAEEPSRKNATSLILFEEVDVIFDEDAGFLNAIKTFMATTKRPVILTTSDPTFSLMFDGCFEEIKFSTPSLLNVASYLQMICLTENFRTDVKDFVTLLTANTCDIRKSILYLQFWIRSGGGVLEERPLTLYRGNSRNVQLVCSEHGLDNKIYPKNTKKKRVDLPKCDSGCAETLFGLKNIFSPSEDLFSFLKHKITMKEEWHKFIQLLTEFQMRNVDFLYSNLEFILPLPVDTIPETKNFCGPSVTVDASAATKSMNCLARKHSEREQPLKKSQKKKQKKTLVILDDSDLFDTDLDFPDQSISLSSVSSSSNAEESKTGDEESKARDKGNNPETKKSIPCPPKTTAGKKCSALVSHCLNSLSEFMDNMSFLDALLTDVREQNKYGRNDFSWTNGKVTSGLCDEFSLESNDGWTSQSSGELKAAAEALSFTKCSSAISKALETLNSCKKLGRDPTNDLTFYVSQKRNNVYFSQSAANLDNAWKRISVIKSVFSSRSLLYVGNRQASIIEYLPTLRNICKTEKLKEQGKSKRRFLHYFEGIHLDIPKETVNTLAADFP
Summary of the method: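 Luminescence from ONE-Glo, developed 30 min at room temperature, served as read-out of ELG1-luciferase levels. Beforehand, reporter HEK293T cells received 5-fluorouridine plus test compound for 16 hr at 37 °C.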

[19] = molecular target: Flap endonuclease 1 (Homo sapiens) (UniProt P39748); test: qHTS Validation Assay for the Inhibitors of Human Flap endonuclease 1 (FEN1) (AID 488816)
Sequence of Flap endonuclease 1 (Homo sapiens) (P39748 whole entry, looked up): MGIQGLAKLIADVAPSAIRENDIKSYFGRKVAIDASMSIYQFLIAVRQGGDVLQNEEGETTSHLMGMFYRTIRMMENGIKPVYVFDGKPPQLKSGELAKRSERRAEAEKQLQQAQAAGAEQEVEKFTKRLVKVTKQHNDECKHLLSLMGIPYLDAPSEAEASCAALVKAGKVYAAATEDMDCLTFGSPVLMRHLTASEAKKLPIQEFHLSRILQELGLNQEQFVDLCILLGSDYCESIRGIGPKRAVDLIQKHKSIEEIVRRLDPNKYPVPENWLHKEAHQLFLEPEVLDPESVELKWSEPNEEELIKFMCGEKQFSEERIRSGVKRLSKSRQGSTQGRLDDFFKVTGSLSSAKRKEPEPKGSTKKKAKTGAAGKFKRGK
Summary of the method: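 Readings taken at 0 and 15 min after starting the reaction with 50 nM (final) substrate supplied the signal. Compounds had first sat with 10 nM FEN1 reagent for 15 min at room temperature. Values come from Hill-equation concentration-response fits.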

[20] = molecular target: Thyrotropin-releasing hormone receptor (Homo sapiens) (UniProt P34981); test: qHTS for Small Molecule Agonists and Allosteric Enhancers of Human TRH Receptor: Validation Screen for Agonists (AID 493127;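 active = calcium activation more than 3 SD above the typical response in the agonist read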;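 note: intracellular calcium rise by fluo-8 fluorescence before TRH EC20 addition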); details: TRH receptor agonist cell assay; at 2 µM; active compounds read high
Summary of the method: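 Cells 2000/well, 10% FCS, 18 h 33.5C/5% CO2 → fluo-8 Ca dye, RT 30 min–1.5 h → FDSS baseline 10 × 1 s → compound added → 230 cycles (1 s/cycle) agonist mode. TRH controls.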

SMILES | Potency [1] | Potency [2] | outcome [3] | outcome [4] | outcome [5] | outcome [6] | Potency [7] | outcome [8] | Potency [9] | Potency [10] | outcome [11] | outcome [12] | outcome [13] | outcome [14] | outcome [15] | Potency [16] | outcome [17] | outcome [18] | outcome [19] | activation [20]
CC(C)(C)c1ccc(C(O)CCCN2CCC(C(O)(c3ccccc3)c3ccccc3)CC2)cc1 (stereo not given) | 18.5 µM (active) | 11.2 µM (active) | inactive | inactive | inactive | inactive | inactive | inactive | inactive | inactive | inactive | inactive | inactive | inactive | inactive | inactive | – | – | – | –
O=C(NCCN1CCOCC1)c1ccc(Cl)cc1 | inactive | – | inactive | inactive | inactive | inactive | – | – | inactive | inactive | inactive | – | inactive | inactive | – | inactive | inactive | inactive | – | –
CC(=O)O[C@]1(C(C)=O)CC[C@H]2[C@@H]3C=C(Cl)C4=CC(=O)[C@@H]5C[C@@H]5[C@]4(C)[C@H]3CC[C@@]21C | inactive | – | inactive | inactive | inactive | inactive | – | – | inactive | inactive | inactive | – | inactive | – | inactive | inactive | inactive | inactive | inactive | –
CCn1cc(C(=O)O)c(=O)c2ccc(C)nc21 | inactive | – | inactive | inactive | inactive | inactive | – | – | inactive | inactive | inactive | – | inactive | inactive | – | inactive | inactive | inactive | – | –
CC1=C(/C=C/C(C)=C/C=C/C(C)=C/C(=O)Nc2ccc(O)cc2)C(C)(C)CCC1 | – | – | inactive | inactive | – | inactive | – | – | – | – | inactive | inactive | inactive | – | inactive | inactive | – | – | inactive | -0.438%
COc1ccc(Cc2nccc3cc(OC)c(OC)cc23)cc1OC | inactive | – | inactive | inactive | – | inactive | – | – | inactive | – | inactive | – | inactive | inactive | inactive | inactive | inactive | inactive | – | –
Clc1ccc(C(c2ccc(Cl)cc2)n2cc[n+](CC(OCc3ccc(Cl)cc3Cl)c3ccc(Cl)cc3Cl)c2)cc1 (stereo not given) | inactive | – | – | inactive | inactive | inactive | – | – | inactive | inactive | inactive | – | inactive | inactive | – | – | – | – | – | –
O=C(O)Cc1cccc2ccccc12 | – | – | – | – | – | – | – | – | – | – | – | – | – | – | inactive | – | – | – | – | –
CC1(C)CCC2=C(O1)c1ccccc1C(=O)C2=O | inactive | – | inactive | inactive | – | inactive | – | – | 18.9 µM (active) | – | inactive | inactive | inactive | inactive | – | inactive | – | – | inactive | -3.69%
